Peg3 imprint = qHTS Assay for Compounds that Induce Erasure of Genomic Imprints | AID 1948, 2009 | mouse ES Peg3-LacZ reporter, beta-gal luminescence, 40 h | Potency, µM (series often up to 60.7 µM), actives largely listed as activators | 110,000 compounds, 0.02% hits
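Gelatin-coated wells received 300 freshly trypsinized female ES cells with a Peg3LacZ-Neo reporter on the maternal allele, then incubated 40 hours at 37C. BetaGlo was added for 5 minutes at room temperature before a single luminescence read.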
HEK293 cAMP cs = qHTS Assay for Agonists of the Thyroid Stimulating Hormone Receptor: Activators of Intracellular cAMP Concentrations in Parental HEK 293; 73,000 compounds, 2.5% hits; Potency, µM (titrated, usually from 57.1 µM), actives largely listed as activators; AID 938, 2007; parental HEK293 CNG cAMP sensor, membrane potential fluorescence; also: nearly all actives have a fitted effect of over 55% in size
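Counterscreen for endogenous-receptor signalling: CNG-channel HEK 293 cells report cAMP rise by membrane depolarization. After 60 min dye equilibration with 100 uM RO 20-1724, compounds incubated 30 min before bottom-read fluorescence at 590 nm.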
TSHR ag = qHTS Assay for Agonists of the Thyroid Stimulating Hormone Receptor | 73,000 compounds, 0.48% hits | Thyrotropin receptor (Homo sapiens), P16473 | HEK293-CNG-TSHR cells (CNG channel as cAMP sensor), membrane potential dye, cAMP | Potency, µM (top dose mostly 57.1 µM), actives largely listed as activators; active = well fitted activation curve with a large enough effect in the main read-out, with a control signal flat, not every such curve was filed as active; inconclusive = small, poorly fitted or top-dose-only effect, or a change in a side signal; inactive = no such curve, though single readings can be large or run the other way; reference of the percent scale not stated here;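 also: the control signal comes from parental cells without the receptor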
Target sequence (P16473 whole entry, looked up): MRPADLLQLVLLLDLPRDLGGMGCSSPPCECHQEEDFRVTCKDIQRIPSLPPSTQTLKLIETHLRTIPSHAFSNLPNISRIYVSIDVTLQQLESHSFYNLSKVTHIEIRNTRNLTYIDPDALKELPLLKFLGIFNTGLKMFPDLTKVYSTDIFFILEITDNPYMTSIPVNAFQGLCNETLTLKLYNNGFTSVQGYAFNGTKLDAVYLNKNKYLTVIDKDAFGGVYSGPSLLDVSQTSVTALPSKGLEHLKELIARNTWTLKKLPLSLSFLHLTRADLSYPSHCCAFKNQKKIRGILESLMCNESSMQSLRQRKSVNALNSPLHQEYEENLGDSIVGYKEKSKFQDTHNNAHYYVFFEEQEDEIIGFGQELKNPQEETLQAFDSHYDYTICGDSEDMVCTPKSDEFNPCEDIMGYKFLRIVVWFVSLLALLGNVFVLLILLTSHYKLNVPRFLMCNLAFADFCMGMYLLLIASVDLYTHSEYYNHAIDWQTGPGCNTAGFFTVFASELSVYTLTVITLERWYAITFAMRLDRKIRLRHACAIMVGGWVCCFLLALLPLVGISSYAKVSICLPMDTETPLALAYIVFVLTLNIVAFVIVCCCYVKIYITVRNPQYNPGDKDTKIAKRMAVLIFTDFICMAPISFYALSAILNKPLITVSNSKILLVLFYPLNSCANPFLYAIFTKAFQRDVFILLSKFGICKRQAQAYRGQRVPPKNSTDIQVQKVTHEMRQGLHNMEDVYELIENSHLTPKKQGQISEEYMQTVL
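cAMP rise detected as CNG-channel membrane depolarization by fluorescent dye (emission 590 nm), 30 min after compound, following 60 min dye loading containing 100 uM RO 20-1724 at room temperature. Cells: TSHR/CNG HEK 293, with parental CNG HEK 293 as control.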
A number is an active result; . = inactive; ? = inconclusive; / = no result shown; ! = a repeat was not active; [ ] = remark or other dose. The full list was thinned out, with hits kept by preference. Unless noted, calls follow the shape of the dose curve; as a rule, active = well fitted activation curve with a large enough effect; inconclusive = small, poorly fitted or top-dose-only effect; inactive = no such curve, though single readings can be large or run the other way.

SMILES	Peg3 imprint	HEK293 cAMP cs	TSHR ag
CC(C)c1nc(-c2c(N)n(C)c(=O)n(C)c2=O)sc1C(=O)C(C)(C)C	.	15.8µM	?
COc1ccccc1CNC(=O)c1cn(C)c2ccc(S(=O)(=O)N3CCC(C)CC3)cc2c1=O	.[10.9 µM]	/	/
CC1=c2c(oc3cc(O)c(Nc4c(C)cc(O)cc4O)c(C)c23)=CC(=O)C1=Nc1c(C)cc(O)cc1O	.[10.9 µM]	.[11.4 µM]	.[11.4 µM]
COc1ccc(S(=O)(=O)N(CC(=O)N2CCC(C)CC2)c2ccc(C)cc2)cc1	.[10.9 µM]	/	/
Cc1cc(C)c2c(n1)SCCN2C(=O)Nc1ccc(C(=O)Nc2ccc(C(C)C)cc2)cc1	.[10.9 µM]	/	/
CC(C)COc1ccc(C(=O)N(Cc2ccco2)C2CCS(=O)(=O)C2)cc1 (centres undefined)	.	.	/
CN(C)c1ncc2ncc(=O)n(CCc3ccccc3)c2n1	.	13µM	?
CC(C)Cc1nc2oc3c(N4CCN(CCO)CC4)ncnc3c2c2c1CCCC2	.	16µM	?
CCCCOc1ccccc1NC(=O)Cn1c(-c2nonc2N)nc2ccccc21	.	6.3µM	?
N#CC1=C(N)S[C@H](C(=O)C23CC4CC(CC(C4)C2)C3)[C@H]1c1ccncc1	.	.	1.3µM
COc1ccc(C(C)=O)cc1COC(=O)c1cc(C)oc1C	.	25.1µM	?
COc1ccc(-c2noc(CSc3nc4ccccc4c(=O)n3-c3ccccc3)n2)cc1OC	.	.	.
COc1cc(Nc2nc(SCC(=O)c3ccc(Br)cc3)nc3ccccc23)cc(OC)c1	.[10.9 µM]	/	/
Cc1ccc(NC(=O)CN(c2cc(C)cc(C)c2)S(=O)(=O)c2c(C)noc2C)nc1	.	20µM	?
O=C(c1ccncc1)N1CCC[C@@]2(CCN(C(c3ccccc3)c3ccccc3)C2)C1	/	4µM	?
CC1(C)CC(=O)c2cc(C(=O)NCc3ccco3)c(=O)n(-c3ccc(Cl)cc3)c2C1	.	?	?
CCn1c(SCC(=O)Nc2ccccc2C(=O)OC)nnc1-c1ccoc1C	.	32µM	?
Cc1ccc(NC(=O)CSc2nnc(-c3ccc(S(=O)(=O)N4CCOCC4)cc3)n2C)cc1	/	.	.
CCn1c(CC(=O)Nc2ccccc2)nnc1SCC(=O)Nc1ccccc1C(=O)OC	?	.	.
COc1ccc(S(=O)(=O)Cc2ccc(C(=O)N3CCN(c4ccc(Cl)cc4)CC3)o2)cc1	.	.	20µM
CCCCn1c(SCC(=O)c2cc(OC)ccc2OC)nc2cc(S(N)(=O)=O)ccc21	.	25µM	?
COc1ccc(NC(=O)NCC2CCN(Cc3ccccc3F)CC2)c(OC)c1	.[10.9 µM]	/	/
COc1cc(NC(=O)CSCc2cnn(-c3ccccc3)c2-n2cccc2)cc(OC)c1	.	.	.
CCCC[C@@H]1C[C@H]1C(NC(=O)c1ccccc1)c1ccccc1C(F)(F)F (some centres undefined)	.	?	?
CCOc1ccc(CCNC(=O)C(CC)n2nc(C)c3c(C)n(-c4ccccc4)nc3c2=O)cc1 (centres undefined)	.[10.9 µM]	/	/
SMILES	Peg3 imprint	HEK293 cAMP cs	TSHR ag
O=C(c1cn(-c2ccccc2)nc1-c1ccc(Cl)s1)N1CCOCC1	.	.	25.1µM
COc1ccc(S(=O)(=O)N2CCN(Cc3ccc4c(c3)OCO4)CC2)cc1OC	.[10.9 µM]	/	/
CCOC(=O)c1c(C)n(S(=O)(=O)c2ccc(C)cc2)c2ccc(NS(=O)(=O)c3ccc(C)cc3)cc12	.[10.9 µM]	/	/
O=C(c1ccncc1)N1CCC[C@@]2(CCN(Cc3ccccc3)C2)C1	/	.	.
Cc1nnc(SCC(=O)c2c(N)n(C)c(=O)n(C)c2=O)[nH]c1=O	.	.	.
CCC1Oc2ccc(C)cc2N(CC(=O)NCc2cc(OC)ccc2OC)C1=O (centres undefined)	.	?	?
CC(=O)N1CCN(c2ccccc2NC(=O)COc2ccc(Cl)cc2Cl)CC1	.	.	.
CCOCCCNC(=O)c1ccc2c(c1)OCO2	.	.	.
Cc1ccc(C)c(S(=O)(=O)NCCc2csc(-c3ccc(Cl)cc3)n2)c1	.[10.9 µM]	/	/
COc1ccc(CCn2c(-c3ccco3)nc3nc4ccccc4nc32)cc1	.	.	.
COc1cccc(OCc2nnc(SCC(=O)OC3CCCCC3)n2C)c1	/	16µM	?
COc1cc(-c2nnc(COC(=O)CSc3cc(C)c4ccccc4n3)o2)cc(OC)c1OC	.	.	.
COc1cccc(-c2cc(C(=O)NCCc3ccc(C)cc3)[nH]n2)c1	.[10.9 µM]	/	/
CCCc1cc(=O)[nH]c(SCc2nc(-c3ccc(C)cc3)no2)n1	.[10.9 µM]	/	/
Cc1ccc(CNC(C)c2ccccc2)s1 (centres undefined)	.[10.9 µM]	/	/
CC1CCN(C(=O)C2Cc3ccccc3CN2S(=O)(=O)c2ccc(F)cc2)CC1 (centres undefined)	.	20µM	?
COCCn1c(=O)c(-c2cccc(C#N)c2)nc2cnc(Nc3ccccc3)nc21	.	0.25µM	?
O=C1C(SCCO)=C(SCCO)C(=O)c2ccccc21	.	25.1µM!	?
N#C/C(=C\c1ccc(O)c(O)c1)C(=O)c1ccc(O)c(O)c1	.	.	.
CCCSc1nnc(Cc2cc(=O)[nH]c(=O)[nH]2)n1-c1cc(C)ccc1C	10µM	.	.
CC(C)Cc1nn2cc(-c3cccc(Br)c3)nc2s1	.[10.9 µM]	/	/
C=CCOCC1CN2C(CCC(C)C2c2ccc(Br)cc2)C(=O)O1 (centres undefined)	/	.[11.4 µM]	.[11.4 µM]
Cc1cc2c(c(=O)n1CCN(C)C)C(c1ccc(Cl)cc1)C(C#N)=C(N)O2 (centres undefined)	.	.	.
COc1ccc(C/C(O)=C(\C#N)c2nc3ccccc3s2)cc1	.	32µM	?
O=C1OC(c2ccc(O)c(-c3ccccc3)c2)(c2ccc(O)c(-c3ccccc3)c2)c2c(Cl)c(Cl)c(Cl)c(Cl)c21	.[10.9 µM]	.[11.4 µM]	.[11.4 µM]
SMILES	Peg3 imprint	HEK293 cAMP cs	TSHR ag
CCn1nnc(NC(=O)c2ccccc2Br)n1	.	32µM	?
COc1ccc(-n2nnc3c(=O)n(Cc4cccc(C)c4)cnc32)cc1	.	25µM	?
CCOC(=O)c1ccc(N2C(=O)C3CC=CCC3C2=O)cc1 (centres undefined)	.	.	.
Cc1cc(Nc2cc(Cl)ccc2C)n2nc(-c3ccccc3)nc2n1	.[10.9 µM]	/	/
CCC1Oc2ccc(C)cc2N(CC(=O)NCc2cccc(OC)c2)C1=O (centres undefined)	.	13µM	?
CCOC(=O)N1CCC(n2c(SCC(=O)NCc3ccccc3)nc3ccccc3c2=O)CC1	.	.	/
Cc1ccc(S(=O)(=O)NCC(c2ccc(N(C)C)cc2)N2CCc3ccccc32)cc1 (centres undefined)	.[10.9 µM]	/	/
Cc1cc(C)nc(NCCCc2ccccc2)n1	.	.	.
COc1ccc(-n2cc(-c3ccccc3)nc2SCC(=O)Nc2ccccc2)cc1Cl	.[10.9 µM]	/	/
CC(C)C(=O)Nc1nnc(SCc2cc(=O)n3ccccc3n2)s1	.[10.9 µM]	/	/
O=C(O)c1cccc(C(=O)O)c1S(=O)Cc1ccccc1 (centres undefined)	.[10.9 µM]	.[11.4 µM]	.[11.4 µM]
CC(C)=C1C(=O)C(c2ccccc2)=C2CN3C(=O)N(CCc4ccccc4)C(=O)[C@]3(C)[C@H]21	.	?	?
Cc1c(CC(=O)N2CCCCC2)c(=O)oc2cc(O)ccc12	.[10.9 µM]	/	/
Cc1ccc(Cn2c(C)c(CNCC(C)c3ccccc3)c(C(=O)O)c2C)cc1 (centres undefined)	.[10.9 µM]	/	/
OCC1OC(/C=C\c2ccccc2)C=CC1Oc1ccc2c(c1)OCO2 (centres undefined)	/	4µM	?

Bioassay records deposited in PubChem BioAssay by National Center for Advancing Translational Sciences (NCATS).
